Records with an inconclusive call do not appear. A call without a number means that no potency is given here. A number with no mark means an inactive call. The source made the active and inactive calls. The call rests on the fitted dose curve; in most records, active means well fitted cell-killing curve with a large enough effect in the repeat runs; inconclusive means weak or mixed curves, or effect the other way; inactive means flat fitted curve, though single readings scatter.
Key:
[1] = cAMP Responsive Elements (CRE) small molecule antagonists, cell-based qHTS assay: qHTS cell viability counter screen (AID 2060913); further: nearly all actives have a fitted effect of over 40% in size
Outline: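 Viability of NKH477-stimulated (0.25 uM final) CRE-bla HEK293T cells is measured by CellTiter-Glo luminescence following 3 hrs compound exposure at 37 C.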

[2] = cAMP Responsive Elements (CRE) small molecule agonists, cell-based qHTS assay: qHTS cell viability counter screen (AID 2060914);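 further: viability read after 3 h of compound exposure; nearly all actives have a fitted effect of over 50% in size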
Outline: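 CRE-bla HEK 293T cells, plated 18 h at 37 °C, were exposed to compounds for 3 h at 37 °C/5% CO2. Viability was then measured in the same wells by CellTiter-Glo luminescence after 30 min at room temperature.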

| Compound | Potency [1] | Potency [2] | viability change, negative = cytotoxic [1] | activity change, negative = cytotoxicity [2] |
| --- | --- | --- | --- | --- |
| O=P(c1ccccc1)(c1ccccc1)c1ccccc1 | inactive | inactive | – | – |
| O=C(O)c1c(Cl)ccc(Cl)c1Cl | inactive | inactive | – | – |
| CC/C=C\CC/C=C/C(OCC)OCC | inactive | inactive | – | – |
| Cc1ccc(O)c([N+](=O)[O-])c1 | inactive | inactive | – | – |
| FC(F)(F)c1ccccc1Cl | inactive | inactive | – | – |
| NS(=O)(=O)c1cc2c(cc1Cl)NC(CC1CCCC1)NS2(=O)=O (stereo not drawn) | inactive | inactive | – | – |
| CC(=O)CC(=O)Nc1ccc2[nH]c(=O)[nH]c2c1 | inactive | inactive | – | – |
| NCCN | inactive | inactive | – | – |
| Nc1c(I)cc(I)c(C(=O)N(CCC(=O)O)c2ccccc2)c1I | inactive | inactive | – | – |
| CC(=O)C1(C)CC2=C(CCCC2(C)C)CC1C (stereo not drawn) | inactive | inactive | – | – |
| Cn1cc[nH]c1=S | inactive | inactive | – | – |
| OCCc1ccncc1 | inactive | inactive | – | – |
| CC1(C)CC(O)CC(C)(C)N1 | inactive | inactive | – | – |
| CCCCCCCCCCCCCCCCCC(=O)OCCCCCCCCCCCCCC(C)C | inactive | inactive | – | – |
| COc1ccc2cc1Oc1ccc(cc1)C[C@H]1c3c(cc4c(c3Oc3cc5c(cc3OC)CCN(C)[C@@H]5C2)OCO4)CCN1C | inactive | inactive | – | – |
| NC(Cc1ccc(Cl)cc1)C(=O)O (stereo not drawn) | – | – | 9.93% [at 0.349 µM] | -0.576% [at 0.349 µM] |
| CCOCN(C(=O)CS(=O)(=O)O)c1c(C)cccc1CC | inactive | inactive | – | – |
| CNCCS(=O)(=O)O | inactive | inactive | – | – |
| CCCCC(CC)C(=O)OCCOCCOCCOC(=O)C(CC)CCCC (stereo not drawn) | inactive | inactive | – | – |
